In the supplement of paper PMC11417369:
± gives the standard deviation of the averaged measurements. Over roughly 25,000 sequences, “ln(normalized median fluorescence intensity)” has its median near 8.6; the highest 2% begin near 10. The sample holds the highest values, similar sequences and a random draw of the others, so the mix is not that of the screen.

These sequences were tested on PfAP2-EXP AP2 domain (GST-tagged) (assay: gcPBM binding intensity (ln(normalized median fluorescence intensity)); higher = stronger DNA binding).
How it was run: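 Binding intensity is the highest Masliner-normalised natural-log median intensity over replicate spots in either probe orientation. To obtain it, GST-tagged P. falciparum DNA-binding domains made in E. coli were incubated for 1 h on an Agilent 4 × 180k array of primer-extended double-stranded 36-bp intergenic genomic probes plus negative controls. Detection used Alexa488 anti-GST antibody with scanning at 488 nm.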

Sequence | gcPBM binding intensity (ln)
TCCTACATATTATAGTGTACATTTTCATGTTCATAT [XGTACX_site4308] | 8.62 ± 0.39
ATAATATATGAAAGTGGTACACAAAGGAAAATAAAA [XGTACX_site333] | 9.14 ± 0.57
TACATATACATATACACACACACACCCAAATAAATA [CACACA_site1344] | 8.86 ± 0.51
TAAATAAAATACAAATGTACATAAATAATAAATATA [XGTACX_site1813] | 8.76 ± 0.41
ATAAATATATATATAGTGCATATAAGCCACCTTCAA [GTGCAC_site9628] | 8.86 ± 0.014
CCTAAATAAATGGACACACACATATATATATATATA [CACACA_site1439] | 10.2 ± 0.32
ATATAAACACTGAATGCATGCACATATATATATATA [TGCATGCA_site940] | 10.45 ± 0.049
TATATATATATATACACACACACAAAAAAAAAAAAA [CACACA_site1505] | 10.2 ± 0.21
ACTAATAAAGGTGTAATACACACTATAAAAAGGAAT [CACACA_site1124] | 8.88 ± 0.57
AAACATATATACATATGTACATATATACATATATGT [XGTACX_site5779] | 8.4 ± 0.26
TTTAATTAAAATATATGTACATATATATATATATAT [XGTACX_site4517] | 10.4
TCCTTATTTCATATTTTTAAATAATACAAAAAAAAA [CACACA_negctrl_site773] | 8.06 ± 0.38
AAATTATAATATAATACACACATAAAAAAAAAATCA [CACACA_site3634] | 8.6 ± 0.43
TATAAAATTACATTTTGTCATTTATTTTTTCCCACT [TGCATGCA_negctrl_site110] | 8.28 ± 0.45
TGGTAAATTTACCGTTGTACATTCATTTATAACATT [XGTACX_site8910] | 8.68 ± 0.42
CATACATACAGACACACACACATATATATATATATA [CACACA_site2920] | 10.1 ± 0.35
TATATTTATACAATATGTACATATTATATATATATA [XGTACX_site3098] | 9.57 ± 0.26
TTTTGTTTAAAAAAAAAAAACAAAAAAAAGCAATTA [CACACA_negctrl_site314] | 8.32 ± 0.51
CACACCCACCAACACACACACACACCCACCCATATA [CACACA_site366] | 8.61 ± 0.57
CAAACCCACCAACACACACACACAAAAATGATTAAA [CACACA_site2432] | 8.49 ± 0.68
TTAATAACGTAATGTAAATGTTTCATACCCTTTTTT [CACACA_negctrl_site988] | 8.36 ± 0.43
TTTTATACATAAATGTGTACGTATATATAATGAATT [XGTACX_site2762] | 8.59 ± 0.32
ACATGAATTTATATGTGTACTAACTATATTCTTAAA [XGTACX_site5966] | 8.27 ± 0.25

Sequence | gcPBM binding intensity (ln)
AAAACAAACAGACACACACACATATATATATATATA [CACACA_site3655] | 10.3 ± 0.21
GAAGAAAAATAAAAAGTGCAAAAAAAGTAAAAATTT [GTGCAC_site9897] | 8.95 ± 0.49
AAAAAAAAAAAAGAAACACACATATATATATATATA [CACACA_site140] | 10.1 ± 0.6
ATTTTTTATGAAAATAAACACACGATTTATTATATA [CACACA_site1312] | 8.14 ± 0.33
ATATATATATATATATGTACACATAAAAAGAAAGAA [XGTACX_site1603] | 10.2 ± 0.21
CATATATACGCATACACACACACACCCACACCCACA [CACACA_site1725] | 8.79 ± 0.52
TATATATATATATACACATGCAAAAATTTTTAATTT [TGCATGCA_site82] | 10.2 ± 0.35
AGACGAAAATAATAAAGTACTAAAAAAAAAAAAAAA [XGTACX_site927] | 8.14 ± 0.51
ATATATATATATATATGTACATATTATTATTTTGAT [XGTACX_site4752] | 10.1 ± 0.38
TAAATTTGTGGGATTTCACACAGGTTTATTTACATT [CACACA_site5455] | 8.13 ± 0.45
AAATAATAAATATATCGTACAAATATCATATATAAA [XGTACX_site2771] | 8.32 ± 0.38
ATTCTACACCCACATACACACATATATATATATATA [CACACA_site3426] | 10.2 ± 0.26
GGAAAAGGTATCCGTTCACACATAAATGGATACCAT [CACACA_site5072] | 8.31 ± 0.4
TATAATATAAAATATGCACACATTGGAATGGGAGAA [CACACA_site3746] | 8.97 ± 0.35
CAAACAAATATATGTTGTACTTATTATATATACATA [XGTACX_site2998] | 8.38 ± 0.33
ATTCTAATCATATACACACCCATATATATATATATA [CACACA_site1774] | 10.3 ± 0.3
TGGTTTCAATAATTAATAAAATATATTATTGTGAAA [CACACA_negctrl_site442] | 7.95 ± 0.41
GAACGCCATTCACATAAAGGGATACATAAATAAATA [XGTACX_negctrl_site330] | 8.4 ± 0.42
ATATATATATAATGTAGTACTATTTAATAATAAGCC [XGTACX_site1263] | 9.775 ± 0.078
AATAATATATTTAGGGGTACATAATAATATATTTTA [XGTACX_site8366] | 8.81 ± 0.6
TGTTATATATGTAATTGTACACTTATACAAAATTAT [XGTACX_site6350] | 8.52 ± 0.22
TATACATATTTCTATTGTACATAAACTAAATCTTCA [XGTACX_site28] | 8.27 ± 0.49
ATAATATAAATACAAACACACAATTGCGTCCACATT [CACACA_site5039] | 8.82 ± 0.38

Sequence | gcPBM binding intensity (ln)
TAAAAGGATACATATACACACATATATATATATATA [CACACA_site2791] | 10.2 ± 0.42
TCATAAAAAGGAATCTTTAAGATATTTTATAAGCTC [XGTACX_negctrl_site18] | 8.06 ± 0.5
TCCTTGCATTTTAAAACACACAAAAATTAATTGTTA [CACACA_site7152] | 8.55 ± 0.32
GTAAGAAACAGACACACACACATATATATATATATA [CACACA_site794] | 10.2 ± 0.24
CATTTTAAAGAAAATACACACAAAAATAGATATATA [CACACA_site6773] | 8.66 ± 0.38
CGCATGCAATGTTAATGTACATATATATATATATGT [XGTACX_site3316] | 9.395 ± 0.049
ATAATGTTTTATAATACACACATTATATATATAAAT [CACACA_site6101] | 8.4 ± 0.37
TTATAATTTAATAAATGTACATAAATAATATACATA [XGTACX_site7271] | 8.26 ± 0.18
TCATAAATATGAAAAAGTACAAAGGTAGATTTTGAA [XGTACX_site4535] | 8.48 ± 0.3
ATAAATATACATTATACCGACCATGTGGATATTATA [XGTACX_negctrl_site241] | 8.43 ± 0.49
CAAGAAACAGTGATACGTACACATATATATATATAT [XGTACX_site3229] | 10.2 ± 0.32
AATTAGATTTACTGAAGTACTTAATTTATTTTATTA [XGTACX_site3407] | 8.85 ± 0.34
AGAAAAAAGAGGGATACACACAAACATATATTTATA [CACACA_site7122] | 8.81 ± 0.29
CATATATAGATATATACACACATACATACATACATA [CACACA_site7748] | 8.55 ± 0.38
TAAGTTTTGTTTTTTTGTACTCATTCATACTATCAT [XGTACX_site3638] | 8.87 ± 0.49
AAAAATATATAAGAGAGTACATAAAATAAATTAATT [XGTACX_site1534] | 8.61 ± 0.41
AAACGATCTCGATGTTGTACACATTTATATAGAAAC [XGTACX_site4373] | 8.86 ± 0.4
AAAAAAAAAAAACACACACACACACCCATACATACA [CACACA_site707] | 8.65 ± 0.56
ATTATATTTCAATTATGTACATATAAAATGAATAAA [XGTACX_site4204] | 8.43 ± 0.38
TATAAAATTTTTAAAAGTACATATTTTACATAATAC [XGTACX_site2193] | 8.38 ± 0.26
AGGATACACGGACACACACACATATATATATATATA [CACACA_site4654] | 10.2 ± 0.28
CATACACCCATACATACACACATACATATATATATA [CACACA_site8591] | 9.895 ± 0.064
TATATATATATATATGCATGTACATATATTTGTTAT [TGCATGCA_site379] | 10.3 ± 0.17

Sequence | gcPBM binding intensity (ln)
TTTTGATATAAAAAAAGTACATTAATAATATTAATT [XGTACX_site4248] | 8.29 ± 0.37
GTATATAATTTATATTGTACGCATATTATTATCATT [XGTACX_site7277] | 8.57 ± 0.25
TTTATTAATTAAACCATACACACATAATTTTTTTAT [CACACA_site842] | 8.34 ± 0.47
TATATATAGCATATTTCACACACACCGAATGAATAT [CACACA_site9182] | 8.64 ± 0.36
TTTTAAATAAATCATGCATGCACATATAATTATATT [TGCATGCA_site151] | 9.94 ± 0.33
CATATTTTATTATATACATGCAATTTTAATATATAT [TGCATGCA_site544] | 8.59 ± 0.25
TGGGTCTCTAACTGGTGTACTATTTACATATTATAC [XGTACX_site8593] | 8.75 ± 0.37
ATTCATATATTTATTGCATGCAAAGTAAAATAAATA [TGCATGCA_site307] | 10.23 ± 0.099
TAATATCTACATATATGTACATATATATATATATAT [XGTACX_site7979] | 9.94 ± 0.4
CAAGGAACCAGACACACACACATAAATGTATTTATA [CACACA_site6491] | 8.39 ± 0.48
TATATCTGTATCATTACACACATGTATACTTATTTG [CACACA_site6134] | 8.74 ± 0.43
TTAAATATAATATTATGTACTAAATATTTTTTTATT [XGTACX_site6121] | 8.09 ± 0.37
AAAAAAAAAATTGAAAGTACACAAATGGGGTATTAT [XGTACX_site3960] | 8.75 ± 0.35
ATAGATATACATATCACACATATATATATATATATA [CACACA_site4985] | 10.2 ± 0.23
GCCATAAAAATATATACACACATAAAAAAAAATTAT [CACACA_site1176] | 8.36 ± 0.53
GTGTACAGACACAAAATATATACATATATATATATA [CACACA_negctrl_site1796] | 9.87 ± 0.54
TATATATTAAAACACACACACATATATATATATATA [CACACA_site3787] | 10 ± 0.38
CACAAATAAATACATACACACATATATACTCATATA [CACACA_site4379] | 8.37 ± 0.49
ACACATATATAAATATGTACATATATATATATACAT [XGTACX_site1595] | 8.61 ± 0.23
ATAAAAAAAAAAAATACACACATATATATATATATA [CACACA_site1709] | 10.1 ± 0.26
